Laboratory results as given in PubChem BioAssay (NCI).
The panel holds about 79,000 compounds, 15% with a hit somewhere; the sample as a whole holds those more often. Unmarked numbers belong to inactive results. Cut-off read from the data, not from the text of the source: active = growth inhibition above about 70%; inactive = the rest.

Experiment: NCI Yeast Anticancer Drug Screen. Data for the mec2-1 strain (AID 157)
Settings: S. cerevisiae mec2-1 strain, at 50.0 µM, stronger effect = higher value
How it was run: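 Mutant yeast (mec2-1) grown with compound; growth inhibition relative to vehicle control reported.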

SMILES | growth inhibition [%]
CCN(CC)CCN(CC)CC(=O)Nc1ccccc1Cl | -29.9
COc1[nH]c2ccccc2c1C=O | 30.6
CCOC(=O)C1=C(C(=O)c2ccc(C)cc2)C(c2ccc([N+](=O)[O-])cc2)C(C(=O)c2ccc(C)cc2)=C(C(=O)OCC)N1 | -18.2
CCOC(=O)CC1(CC(=O)OCC)OCCO1 | 7.1
CCOC(=O)CCC1(C)OCC(O)CO1 (stereo unspecified) (tested in a mixture with another compound) | -5.25
O=C(NCCc1[nH]nc2c1C(=O)C=C(Nc1ccccc1)C2=O)OCc1ccccc1 | -15.8
NNC(=O)c1ccc(OCc2nc3ccccc3[nH]2)cc1 | -31.9
C=Cc1c(C)c2cc3[nH]c(cc4nc(cc5nc(cc1[nH]2)C(C)=C5CCC(=O)OC)C(CCC(=O)OC)=C4C)c(C)c3C=C | 6.45
Cc1cc(N(CCC#N)S(=O)(=O)c2ccccc2)ccc1C=Nc1ccc(C(=O)O)cc1 | -8.35
CC(C)NC(=O)CCC(=O)O | 21.6
CC1=N/C(=C\c2ccc([N+](=O)[O-])cc2)C(=O)O1 | 9.05
COc1cc(C(C#N)NNC(=O)c2ccccc2O)ccc1O (stereo unspecified) | 42.8
NC(=O)CO | -15.9
CC1=CC(O)(Cc2ccccc2)CC(C)(C)C1 (stereo unspecified) | -36.2
CCCCCn1c(=O)c2c(=O)[nH][nH]c2c2ccccc21 | -7.9
CCCc1cc(=O)oc2c3c(c4c(c12)OC(C)(C)CC4)O[C@H](C)C(C)[C@@H]3O (stereo partly specified) | 7.45
